APEX1 inh – APE1 (human) endonuclease inhibition; recombinant APE1, TAMRA/BHQ-2 abasic DNA cleavage fluorescence; Potency, µM (titrated, usually from 65.8 µM), for inactives: top-dose activity change, negative = inhibition, actives largely listed as inhibitors; 0.35% of 350,000 active; P27695;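 further: plate controls were vehicle for no effect and reference inhibitor for full effect; nearly all actives have a fitted effect of over 55% in size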
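APE1 at 0.75 nM preincubated 15 min at room temperature with compound. Reaction then started with 50 nM double-stranded THF-abasic substrate labelled with TAMRA/BHQ-2, and 525/598 nm fluorescence read kinetically. Activity taken as third-minus-first read difference, normalized to DMSO and NSC13755 controls.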
POLK inh – DNA polymerase kappa (human) inhibition; Q9UBT6; Potency, µM (titrated, usually from 107 µM), inactives show at the highest dose activity, negative = inhibition, usual class: inhibitors; purified Pol kappa, fluorescent DNA synthesis assay, 10 min; 0.53% of 400,000 active; AID 588579; further: on the % scale 0 is the no-effect control and ±100 the full control effect
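Pol kappa 10 nM + cpd, 15 min RT; start w/ substrate 50 nM final; fluorescence kinetic read, 0 and 10 min. Neg ctrl: buffer, no enzyme.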
Pol eta inh – DNA polymerase eta (human) inhibition; 1.2% of 390,000 active; recombinant Pol eta, fluorescent DNA replication assay; Potency, µM (series often up to 114 µM), without a hit: at the highest dose activity change, negative = inhibition, usual class: inhibitors; AID 588591; Q9Y253; further: on the % scale 0 is the no-effect control and ±100 the full control effect
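Pol eta at 10 nM preincubated with compounds 15 min at room temperature; reaction started with fluorescent substrate (50 nM final) and read kinetically at 0 and 10 min.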
L3MBTL1 block – blocks human L3MBTL1. Potency, µM (top dose mostly 57.1 µM), for the others: at the highest dose activity, negative = inhibition, most hits filed as inhibitors. Q9Y468. AlphaScreen L3MBTL1–H3K9me1 peptide binding. 0.66% of 230,000 active. AID 485360; further: on the % scale 0 is the no-effect control and ±100 the full control effect; nearly all actives have a fitted effect of over 60% in size
Target sequence (Q9Y468 whole entry, looked up): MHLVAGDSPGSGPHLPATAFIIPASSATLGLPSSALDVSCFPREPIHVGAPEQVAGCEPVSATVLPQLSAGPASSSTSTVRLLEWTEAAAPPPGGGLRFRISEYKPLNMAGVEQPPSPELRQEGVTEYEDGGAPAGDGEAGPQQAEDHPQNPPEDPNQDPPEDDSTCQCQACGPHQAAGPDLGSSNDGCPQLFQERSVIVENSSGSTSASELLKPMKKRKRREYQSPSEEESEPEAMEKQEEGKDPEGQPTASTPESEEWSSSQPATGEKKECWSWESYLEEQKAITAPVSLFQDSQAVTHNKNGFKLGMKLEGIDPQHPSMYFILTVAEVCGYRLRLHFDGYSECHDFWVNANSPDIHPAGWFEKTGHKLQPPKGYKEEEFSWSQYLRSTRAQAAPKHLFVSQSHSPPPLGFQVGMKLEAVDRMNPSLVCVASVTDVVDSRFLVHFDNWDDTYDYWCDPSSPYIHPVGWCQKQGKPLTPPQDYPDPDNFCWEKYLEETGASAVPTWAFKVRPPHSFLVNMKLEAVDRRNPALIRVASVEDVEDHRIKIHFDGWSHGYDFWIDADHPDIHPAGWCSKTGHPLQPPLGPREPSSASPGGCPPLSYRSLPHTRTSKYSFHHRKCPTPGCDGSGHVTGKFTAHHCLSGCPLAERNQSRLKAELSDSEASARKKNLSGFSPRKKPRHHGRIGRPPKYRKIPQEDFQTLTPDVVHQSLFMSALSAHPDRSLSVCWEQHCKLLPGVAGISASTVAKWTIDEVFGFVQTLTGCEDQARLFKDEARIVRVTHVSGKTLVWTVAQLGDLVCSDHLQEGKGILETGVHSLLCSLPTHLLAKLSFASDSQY
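First, the protein-peptide complex forms for 30 min at room temperature (L3MBTL1 50 nM, biotinylated H3K9me1 peptide 75 nM). Next, compounds are pin-transferred and incubated 30 min. Finally, AlphaScreen beads are added and read after 30 min.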
POLI inh – blocks human DNA polymerase iota activity | Potency, µM (doses to about 115 µM), for inactives: at the highest dose activity, negative = inhibition, actives largely listed as inhibitors | AID 588590 | Pol iota fluorescent replication assay, 10 min | Q9UNA4 | 1% of 390,000 active
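Fluorescent replication assay read twice, at 0 min and 10 min after adding 50 nM (final) substrate. Enzyme (10 nM) and compounds were first incubated 15 min at room temperature; enzyme-free buffer wells were negative controls.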
Pol beta inh – DNA polymerase beta (human) inhibition. P06746. Pol beta primer extension/strand displacement, fluorescence kinetic. Potency, µM (doses to about 114 µM), inactives show at the highest dose activity change, negative = inhibition, actives largely listed as inhibitors. 1.3% of 340,000 active. AID 485314; further: on the % scale 0 is the no-effect control and ±100 the full control effect
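Homogeneous kinetic assay of primer extension and strand displacement by 10 nM Pol beta, preincubated 15 min at room temperature with compound before 50 nM substrate (final) was added. Read at 0 and 10 min; four-parameter Hill fit.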
Active calls of the source: *; ? = inconclusive; / = no result given; ! = a repeat was not active; [ ] = remark or other dose. The list is not random: actives were taken first. Their share in the collection is about 2.5%. The call rests on the fitted dose curve; in most records, active means well fitted curve in the direction sought with a large enough effect; inconclusive means small, poorly fitted or top-dose-only effect, or another doubt; inactive means no such curve, though single readings can be large; an effect the other way counts as inactive or inconclusive. Potency means the concentration at half of the fitted maximal effect.

SMILES | APEX1 inh | POLK inh | Pol eta inh | L3MBTL1 block | POLI inh | Pol beta inh
O=c1nc(Nc2ccccc2)sc2ccc([N+](=O)[O-])cc12 | 4.5% | -12.2% | 15.8µM* | 4.2% | 0.2% | ?
O=C(N/N=C/c1ccncc1)c1ccc(-n2cccc2)cc1 | 11.6% | -1.9% | -9.0% | -11.9% | 79.4µM* | 39.8µM*
COc1ccc(OCCCC(=O)OCC(=O)Nc2ccc(Cl)cn2)cc1 | 9.9% | -4.1% | -1.7% | 0.3% | 33.5% | /
CN(C)CCCN1C(=O)c2cccc3c([N+](=O)[O-])ccc(c23)C1=O | -15.6% | -8.2% | -17.2% | 11.9% | ? | ?
CS(=O)(=O)N1CCC(C(=O)NCc2ccco2)CC1 | -2.6% | -7.3% | ? | ? | 50.1µM* | 4.2%
COc1ccccc1N1CC(C(=O)Nc2nnc(SCC(=O)N3CCCC3)s2)CC1=O (stereo not drawn) | / | -19.2% | 6.8% | / | ? | /
CC[n+]1c(/C=C/C=C/N(C(C)=O)c2ccccc2)sc2cc(OC)ccc21 | -5.6% | 35.5µM* | ? | -1.3% | ? | 15.8µM*
COc1ccc(-n2c(O)c(/C=N/NS(=O)(=O)c3ccc(C)cc3)c3ccccc3c2=O)cc1OC | 2.7% | -18.2% | -16.1% | -8.0% | 39.8µM* | ?
CC(C)OC(=O)CSc1nc(-c2ccc(F)cc2)nc2ccc(F)cc12 | 5.4% | -1.7% | -10.4% | -3.5% | 0.6% | -1.6%
Cc1cc(C(=O)Cn2ncc(Cl)c(Cl)c2=O)c(C)n1CC(F)(F)F | -2.3% | -31.1% | 22.4µM* | -15.7% | ? | -3.7%
O=C(O)CSc1c2c(nc3cc(C(=O)Nc4ccc(F)c(Cl)c4)ccc13)CCC2 | / | ? | ? | / | 50.1µM* | ?
COc1cc(NC(=O)c2ccc3c(SCC(=O)O)c4c(nc3c2)CCCC4)cc(OC)c1OC | ? | ? | -7.0% | / | ? | ?
Cc1ccc2c(C(=O)CN3CCSCC3)c(C)[nH]c2c1 | 1.3% | -15.4% | -9.0% | -6.7% | 7.6% | -14.4%
CC(C)CN(CC(C)C)C1=N/C(=C\c2ccco2)C(=O)N1c1ccccc1 | -11.7% | -38.7% | -11.4% | -15.2% | ? | 28.2µM*
Cc1nc2nc(C)c(CCC(=O)NCCCN3CCN(c4cccc(Cl)c4)CC3)c(C)n2n1 | 2.4% | 3.4% | -5.5% | -4.1% | 31.6µM*! | 14.7%
O=C(NNC(=O)c1cccc(-n2cccc2)c1)c1ccc(F)cc1 | -13.0% | ? | 14.1µM* | 22.4µM* | 50.1µM* | /
COC(=O)[C@H](Cc1ccccc1)NC(=O)[C@]1(C)C[C@H]1[C@H](NC(=O)OCc1ccccc1)c1ccccc1 | -9.3% | / | / | / | / | /
COc1cc(/C=C2\SC(=S)N(NS(=O)(=O)c3ccc(C)cc3)C2=O)cc(OC)c1OC | -3.2% | -18.9% | -2.4% | -21.5% | -23.2% | 12.6%
COc1ccccc1NC(=O)CSc1nc2sc(C)c(C)c2c(=O)n1C | -20.7% | -12.9% | -27.6% | / | -45.3% | 45.0%
CC1CCCCC1NS(=O)(=O)c1ccc(S(=O)(=O)NCc2ccncc2)cc1 (stereo not drawn) | ? | -0.2% | -9.3% | 52.4% | ? | 70.8µM*
CCCCn1c(N)c(N(CCC(C)C)C(=O)COC(=O)c2ccc([N+](=O)[O-])s2)c(=O)[nH]c1=O | -40.4% | -14.8% | ? | ? | 79.4µM* | /
COc1cc(NC(=S)NCCC(c2ccccc2)c2ccccc2)cc(OC)c1 | 7.1% | ? | ? | -14.1% | 89.1µM* | 29.9%
Cc1cc(C)c2nc(-c3ccccn3)cc(C(=O)NCc3cc(C)n(C)n3)c2c1 | 3.0% | 0.5% | -10.2% | -0.4% | 17.4% | 39.8µM*
COc1ccc(C2=C(C)C(N3CCC(C(=O)Nc4ccccc4F)CC3)=NS2(=O)=O)cc1 | / | -33.1% | / | / | ? | 22.4µM*
CCCN(CC(=O)Nc1ccccc1C)C(=O)CCl | -2.4% | -0.4% | 18.8% | -15.0% | 85.0% | -14.2%
SMILES | APEX1 inh | POLK inh | Pol eta inh | L3MBTL1 block | POLI inh | Pol beta inh
Cc1nnc(NC(=O)c2cc(-c3ccco3)nc3ccccc23)s1 | -71.5% | / | / | 6.31µM* | / | /
COc1ccccc1NC(=O)N1CCN(CCc2ccccc2)CC1 | 2.9% | -31.6% | -2.4% | / | -6.9% | -1.2%
Cc1ccccc1CN1[C@H](C)[C@H](c2ccccc2)OCCS1(=O)=O | / | -4.7% | / | / | 1.3% | /
O=C(Nc1ncccc1O)C1CCN(S(=O)(=O)c2ccc3ccccc3c2)CC1 | -18.6% | -20.4% | -1.5% | -7.9% | 13.5% | /
O=C(CSc1nnc(-c2ccco2)c(-c2ccco2)n1)c1ccccc1 | 8.9% | 79.4µM* | 35.5µM* | -1.7% | 17.8µM* | -4.6%
Cc1ccc(C(=O)CC(SCC(=O)O)c2ccc([N+](=O)[O-])cc2)cc1 (stereo not drawn) | 1.1% | 3.0% | -25.5% | -9.2% | 10µM* | -7.4%
Cc1ccc(N=Nc2ccc3ccccc3c2O)cc1 | 21.2% | 2.6% | -22.2% | ? | 92.1% | -6.9%
Cc1cc2c(NC(=O)CC(C)(C)CC(=O)O)cccc2nn1 | ? | ? | 28.2µM* | / | 20µM* | -0.6%
O=C(CSc1nc2nn(-c3ccccc3)c(=O)c-2c2n1CCCCC2)c1ccc(O)c(O)c1 | ? | 3.98µM* | 1.78µM* | 8.91µM* | 2µM* | /
O=C(/C=C/c1ccc(Br)o1)OCc1nc2ccsc2c(=O)[nH]1 | ? | 10µM* | 0.794µM* | 3.16µM* | 10µM* | /
CCOc1ccc(C2CC(=O)n3nc(-c4ccc(C)cc4)nc3S2)cc1 (stereo not drawn) | / | 2.2% | -2.2% | / | 2.5% | 22.3%
O=c1cc(-c2ccccc2Cl)oc2cc(O)cc(O)c12 | ? | -5.2% | -9.7% | -4.4% | 4.7% | ?
COc1ccc(-c2cn(CCO)c(-c3ccncc3)n2)cc1 | 3.7% | -0.6% | 1.3% | -11.5% | 21.2% | /
CCOC(=O)c1cnc(-n2[nH]c(C)c(Cc3ccccc3)c2=O)[nH]c1=O | 15.6% | -3.2% | ? | 2.82µM* | ? | 3.16µM*
CCC(=O)N1CCc2cc(CNC(=O)Nc3cc(Cl)ccc3C(=O)OC)ccc21 | / | -9.0%[60.1 µM] | -11.5% | / | -27.6% | 1.4%
O=c1c(-c2ccccc2)nc2cncnc2n1Cc1ccccc1Cl | -2.6% | -17.0%[60.1 µM] | / | / | / | /
COc1cc(/C=C(\C#N)C(=O)Nc2nnc(C(F)(F)F)s2)ccc1OCc1ccc(C(F)(F)F)cc1C(F)(F)F | 0.1% | 6.7µM* | / | / | / | /
CCN(C(=O)CSc1nc2cc(S(=O)(=O)N(CC)CC)ccc2o1)C1CCS(=O)(=O)C1 (stereo not drawn) | -1.3% | -9.4% | -20.4% | / | -8.3% | -21.9%
COc1ccc2nc(C)cc(SCC(=O)N/N=C/c3cccc4ccccc34)c2c1 | 18.2% | 0.2% | ? | 0.8% | 20.2% | 0.5%
CCC1C(=O)C(C)(C)C(=O)OC1c1ccc([N+](=O)[O-])cc1 (stereo not drawn) | 21.9% | -2.0% | -17.4% | 10.0%[2.29 µM] | 46.2% | 89.1µM*
COc1ccccc1N1CCN(CCCNC(=O)c2cnn(-c3cccc(Cl)c3)c2C2CCN(C(=O)OC(C)(C)C)CC2)CC1 | / | -20.3% | -8.6% | / | -5.7% | -18.3%
CCc1nnc(NS(=O)(=O)c2ccc(NC(=S)NC(=O)c3ccccc3)cc2)s1 | 2.9% | -1.4% | -9.5% | -4.1% | 5.5% | 6.6%
